About 6,100 (1.1%) of roughly 580,000 compounds were called active. About 15% were inconclusive and are not listed. The sample holds actives, similar compounds and a random draw of the others, so the mix is not that of the screen. Calls follow the shape of the dose curve; as a rule, active = well fitted inhibition curve with a large enough effect; inconclusive = small, poorly fitted or top-dose-only effect, or another doubt; inactive = no such curve, though single readings can be large or run the other way.
Target: Polyunsaturated fatty acid lipoxygenase ALOX12 (Homo sapiens) (UniProt P18054)
Experiment: Primary qHTS assay for inhibitors of human arachidonate 12S-lipoxygenase (ALOX12): Round 2
Settings: purified 12hLO, xylenol orange hydroperoxide absorbance; series mostly up to 108 µM; activity change, negative = inhibition: at the top concentration
From the text: Assay Provider: Theodore R. Holman Ph.D. University of California, Santa Cruz, California Human lipoxygenase 12hLO is a member of the closely related lipoxygenase family of enzymes which catalyze the site-specific oxidation of arachidonic acid to various hormone precursor molecules and as such is a candidate for drug development in a variety of disease areas, such as cancer and inflammation. Inhibition of 12hLO activity was screened by utilizing arachidonic acid as a substrate. The extent of hydroperoxide product formation was measured by a secondary chromogenic reaction in which xylenol orange (XO, Sigma-Aldrich, cat. number 39,818-7) reacts with the ferric ions produced from the reaction between the hydroperoxide and ferrous ions. The Fe (III)-XO complex is characterized with red-shifted absorbance at 560 nm. A purified preparation of human 12hLO was supplied by Dr. Holman laboratory, University of California, Santa Cruz.
PROTOCOL TABLE SEQUENCE No. (e.g., 1, 2, 3, etc.); […] (e.g., Cells, Incubation, Reagent, etc.); VALUE; DESCRIPTION 1; Enzyme; 3 uL; 150 nM 12hLO enzyme solution dispensed in 1536-well Greiner black, clear bottom plates. 2; Compound; 23 nL; compounds and controls were added. 3; Incubate; 15 min; room temperature. 4; Substrate; 1 uL; 40 uM arachidonic acid (final concentration). 5; Incubate; 30 min; room temperature. 6; Reagent; 4 uL; Fe-XO solution was added to each well. 7; Incubation; 30 min; room temperature 8; Detector; absorbance; Read 1 at 405 nm absorbance using ViewLux (Perkin-Elmer) CCD imager. 9; Detector; absorbance; Read 2 at 573 nm absorbance using ViewLux (Perkin-Elmer) CCD imager. NOTES (numbers refer to sequence above) 1; 150 nM 12hLO (final concentration) in buffer solution (25 mM Hepes, 0.01% Triton X-100, pH 7.0) was dispensed in columns 1, 2, 5-48. Column 1 is neutral (100% activity). Buffer only was dispensed in columns 3 and 4 as no enzyme negative controls. The plates were covered with metal lids with gas-exchange holes. 2; Compounds were pin transferred via a Kalypsys Pin Tool (Wako USA) in column 5-48. Control compound was transferred in column 2, titration of nordihydroguaiaretic acid (NDGA, Sigma-Aldrich, N5023) with top concentration of 20 mM in DMSO then 1:3 dilution in duplicate. Dilution factor of 23 nL into 4 uL final assay volume. 3; Covered assay plates were incubated for 15 min at room temperature. 4; Substrate was added to start the reaction; 40 uM arachidonic acid (Sigma-Aldrich, St. Louis, MO) was dispensed throughout the plate. 6; Chromogenic detection reagent solution (divalent iron/xylenol orange, Fe-XO) was added to each well: 200 uM xylenol orange, 300 uM ferrous ammonium sulfate prepared freshly in 50 mM sulfuric acid. 8, 9; Two absorbance readouts were obtained at 405 nm and at 573 nm using a ViewLux high-throughput CCD plate imager (Perkin-Elmer). The 573 to 405 (Read 2 / Read 1) absorbance ratio was used to compute reaction progress.
% is scaled to controls: 0 for no effect and ±100 for the full control effect; potency is read from the fitted curve at half-maximal effect.

Chain of Polyunsaturated fatty acid lipoxygenase ALOX12 (Homo sapiens) (P18054 whole entry, looked up): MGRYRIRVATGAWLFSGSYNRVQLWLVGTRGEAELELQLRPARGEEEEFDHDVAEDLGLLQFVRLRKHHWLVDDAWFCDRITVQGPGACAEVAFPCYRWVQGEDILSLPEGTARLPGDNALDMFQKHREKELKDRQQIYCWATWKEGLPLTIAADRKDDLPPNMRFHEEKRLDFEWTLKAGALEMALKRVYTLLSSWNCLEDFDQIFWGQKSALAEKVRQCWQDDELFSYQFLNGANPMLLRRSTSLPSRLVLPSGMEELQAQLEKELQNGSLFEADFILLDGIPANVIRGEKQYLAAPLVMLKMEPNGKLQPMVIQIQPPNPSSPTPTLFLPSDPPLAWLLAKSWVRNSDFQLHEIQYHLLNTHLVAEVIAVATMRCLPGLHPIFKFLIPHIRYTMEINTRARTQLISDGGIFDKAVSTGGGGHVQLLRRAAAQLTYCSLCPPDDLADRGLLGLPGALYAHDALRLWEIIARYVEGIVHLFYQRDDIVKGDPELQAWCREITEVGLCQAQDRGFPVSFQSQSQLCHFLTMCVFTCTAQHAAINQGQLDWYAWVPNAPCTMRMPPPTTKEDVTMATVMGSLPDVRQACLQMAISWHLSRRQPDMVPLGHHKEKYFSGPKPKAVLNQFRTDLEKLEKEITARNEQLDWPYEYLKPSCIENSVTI

Row | Structure (SMILES) | activity change, negative = inhibition | Potency
1 | O=C(c1ccc2c(c1)OCO2)N1CCCN(C(=O)C2CC2)c2ccccc21 | 113% (inactive) | –
2 | Cn1cc(-c2cnc3n[nH]c(-c4ccccc4)c3n2)cn1 | 24.5% [at 176 µM] (inactive) | –
3 | NS(=O)(=O)c1ccc(CCNc2ncnc3c2cnn3-c2ccccc2Cl)cc1 | 34.2% (inactive) | –
4 | Nc1ccc(SCCN2C(=O)c3ccccc3C2=O)cc1 | 0% (inactive) | –
5 | Cc1cc(C)c(/C=N/NC(=O)c2ccccc2)c(C)c1 | -20.9% (inactive) | –
6 | O=C(NC(=S)Nc1ccccc1C(=O)O)c1ccc(-c2ccc(Br)cc2)o1 | – | 10 µM (active)
7 | CCC(C)Cn1c(O)cc2nn(-c3nc4ccccc4s3)c(=O)c-2c1C (stereo unspecified) | – | 31.6 µM (active)
8 | CCCn1c(C)c(C)c(-c2nc3ccccc3[nH]2)c1NC(=O)CC(C)C | -30% (inactive) | –
9 | CC1(C(=O)NS(=O)(=O)C2CC2)CCCN(C(=O)CSc2ccccc2)C1 (stereo unspecified) | 2.48% (inactive) | –
10 | O=C(Cn1c(=O)n(CCc2ccccc2)c(=O)c2sccc21)c1ccc(Cl)cc1 | – | 22.4 µM (active)
11 | CCC(=O)Nc1ccc2nc(-c3ccccc3C)oc2c1 | -10.5% (inactive) | –
12 | O=C(c1cccc(Cl)c1)N1CCc2nc(C3CC3)nc(-c3ccc(Cl)cc3)c2C1 | -20.8% (inactive) | –
13 | COC(=O)c1ccc(OC)cc1OCc1ccccc1C#N | 8.13% (inactive) | –
14 | COc1cccc(-c2cc(C(=O)NCCC(C)C)c3ccccc3n2)c1 | 14.8% (inactive) | –
15 | COc1ccc2cc(/C=C(/CC(=O)O)c3nc4ccccc4s3)ccc2c1 | -87.4% (inactive) | –
16 | O=C(NCc1coc(-c2cccs2)n1)C1CCCN(C(=O)c2ccc(F)cc2)C1 (stereo unspecified) | -2.26% (inactive) | –
17 | CCc1ccc(N(Cc2cccs2)C(=O)c2ccccc2C)cc1 | 5.57% (inactive) | –
18 | O=C(COc1ccc(Cl)cc1Cl)NCCCNC(=O)c1cnccn1 | 0.217% (inactive) | –
19 | COc1ccc(NC(=O)[C@@H]2C[C@@H](c3ccc(F)cc3)N(CCOc3ccccc3)C2)cn1 | – | 31.6 µM (active)
20 | O=C(NCC1CCCO1)c1cc(Cl)c2c(c1)OCCO2 (stereo unspecified) | 9.31% (inactive) | –
21 | COc1cc(C(=O)Nc2ccc(C(=O)O)cc2)c2ccccc2n1 | -3.94% (inactive) | –
22 | CCCNC(=O)c1cn(-c2ccccc2)nc1-c1cccnc1 | 3.41% (inactive) | –

Row | Structure (SMILES) | activity change, negative = inhibition | Potency
23 | COc1cc(C(=O)Nc2ccc(C)cc2)nc2ccc(Cl)cc12 | 0.694% (inactive) | –
24 | CCOC(=O)c1c(NC(=O)C2(C)Cc3ccccc3C(=O)O2)sc2c1CCCC2 (stereo unspecified) | -14.7% (inactive) | –
25 | COc1cccc(-c2nc(SCC(=O)Nc3nccs3)c(-c3ccc(Cl)cc3)[nH]2)c1 | 9.61% (inactive) | –
26 | CC(=O)OC1C2COC(O2)C(OC(C)=O)C1OC(C)=O (stereo unspecified) | -25.1% (inactive) | –
27 | Cc1oc(-c2ccc(OC(C)C)cc2)nc1CSc1nc2c(c(=O)[nH]1)CCC2 | -5.3% (inactive) | –
28 | Cc1cccc(N2CCN(c3ccc(C(=O)O)cc3NC(=O)c3ccccc3F)CC2C)c1 (stereo unspecified) | – | 50.1 µM (active)
29 | CCOC(=O)C(NS(=O)(=O)c1ccc(C)cc1)(C(F)(F)F)P(=O)(OCC(C)C)OCC(C)C (stereo unspecified) | – | 39.8 µM (active)
30 | CN(CC(=O)NC(C)(C)C)Cc1cccc2cccnc12 | 20.8% (inactive) | –
31 | Cn1c(=O)c2c(ncn2CCC(=O)NCc2ccc(F)cc2)n(C)c1=O | 9.96% (inactive) | –
32 | Cc1ccc([C@H]2N[C@]3(CCCN(Cc4ccccc4)C3=O)[C@H]3C(=O)N(Cc4ccccc4)C(=O)[C@@H]23)cc1 | -20.9% (inactive) | –
33 | COC(=O)[C@H](Cc1ccc(OC)cc1)NC(=O)[C@H]1CN(C(=O)c2ccc(N(C)C)cc2)CCN1S(=O)(=O)c1ccccc1 | 6.47% (inactive) | –
34 | O=c1oc2ccccc2cc1S(=O)(=O)c1cccc(Cl)c1 | -19.4% (inactive) | –
35 | O=C(COC(=O)c1cnccn1)Nc1cccc2ccccc12 | -1.25% (inactive) | –
36 | Cc1cc(C)cc(-n2ccnc2SCC(=O)Nc2nc3ccccc3s2)c1 | -4.72% (inactive) | –
37 | Cc1nn(CCc2nc(-c3ccccc3F)cs2)c2[nH]c(=O)cc(C(F)(F)F)c12 | – | 7.08 µM (active)
38 | CCOC(=O)c1c(S(=O)(=O)N2CCCC2)nn(C)c1C | – | 14.1 µM (active)
39 | CCc1ccc(C=C2SC(=S)NC2=O)cc1 | – | 10.9 µM (active)
40 | Cc1cccnc1CN(C(=O)c1cc(COc2ccccc2)[nH]n1)C(C)C | 42.5% (inactive) | –
41 | Cc1ccc(C(N)=O)c(OCc2coc(-c3ccccc3)n2)c1 | -0.951% (inactive) | –
42 | COc1ccc2nc(SC3CC(=O)N(c4ccc(F)cc4)C3=O)nc(C)c2c1 (stereo unspecified) | 0.607% (inactive) | –
43 | Cc1nnc(SCc2cc(=O)[nH]c(N3CCN(Cc4ccccc4)CC3)n2)s1 | -24.6% (inactive) | –
44 | OCCCNC(=S)Nc1ccccc1F | 0.703% (inactive) | –

Row | Structure (SMILES) | activity change, negative = inhibition | Potency
45 | COC(=O)CN1C(=O)C(O)=C(C(C)=O)C1c1ccc([N+](=O)[O-])cc1 (stereo unspecified) | -12.7% (inactive) | –
46 | COc1ccc(/C=C/C2=CC(C)(C)NC(=S)N2)c(OC)c1 | – | 39.8 µM (active)
47 | O=C(CSc1ncnc2sccc12)c1ccc2c(c1)OCCCO2 | 11.2% (inactive) | –
48 | O=C(OCc1ccccc1)N1CCOCC12CCN(Cc1cccc(O)c1)CC2 | 18.9% [at 176 µM] (inactive) | –
49 | c1ccc2c(c1)C(=NC1CCCCC1)NC2=NC1CCCCC1 | – | 31.6 µM (active)
50 | CCOC(=O)c1c(S(=O)(=O)N2CCCC(C(=O)NCc3cccc(C)c3)C2)c(C)n(C)c1C (stereo unspecified) | -21.3% (inactive) | –
51 | O=C(Nc1nc2c(s1)CCCC2)c1ccccc1F | -9.3% (inactive) | –
52 | O=C(NC1CCN(CCCc2nc3ccccc3o2)CC1)C1CCCCC1 | -5.42% (inactive) | –
53 | CCC(=O)Nc1ccccc1-c1nc2ccccc2n(CC(=O)Nc2ccc(NC(C)=O)cc2)c1=O | -26.1% (inactive) | –
54 | CCc1c(C)sc(NC(=O)c2cccs2)c1C(N)=O | – | 20 µM (active)
55 | Cc1cc2cc(-c3c(C)noc3C)nc(NCc3cccnc3)c2o1 | 42.9% [at 176 µM] (inactive) | –
56 | COc1cc(C2/C(=C(\O)c3ccc4c(c3)CC(C)O4)C(=O)C(=O)N2c2nnc(C)s2)cc(OC)c1OC (stereo unspecified) | -22.7% (inactive) | –
57 | CC(C)C(=O)N1CCN(C(=O)c2cc3ccccc3n2C)CC1 | -28.6% (inactive) | –
58 | COc1ccc(S(=O)(=O)Nc2nc3ccccc3nc2Nc2cccc(C)c2)cc1 | 0.128% (inactive) | –
59 | COC(=O)C1=C(C)N(Cc2ccccc2C(F)(F)F)C(=NCc2ccc(OC)cc2)NC1c1cccc(C(F)(F)F)c1 (stereo unspecified) | -22.5% (inactive) | –
60 | COc1ccc2cc(S(=O)(=O)c3ccc(Cl)c(Cl)c3)c(=O)oc2c1 | 6.23% (inactive) | –
61 | COC(=O)c1ccc2nc(-c3ccc(Cl)cc3)c(Cc3cccc(F)c3)n2c1 | – | 44.7 µM (active)
62 | O=C(c1cn[nH]c1)N1CC2(CN(Cc3cccc(Cl)c3)CC2COc2ccccc2)C1 (stereo unspecified) | 13.7% [at 176 µM] (inactive) | –
63 | CCOC(=O)c1cccc(NC(=O)c2cc(S(=O)(=O)N3CCCC(C)C3)cn2C)c1 (stereo unspecified) | -5.94% (inactive) | –
64 | CCN(CC(=O)Nc1cc(Cl)ccc1C)C(=O)CSCc1ccccc1 | 5.18% (inactive) | –
65 | COc1cc(CNCCSc2nnnn2C)ccc1OCc1ccc(Cl)cc1Cl | – | 39.8 µM (active)
66 | O=C(CN(Cc1ccc(Br)cc1)S(=O)(=O)c1ccccc1)NCc1ccncc1 | -7.07% (inactive) | –
